HP1b chromo inh: HTS for Inhibitors of HP1-beta Chromodomain Interactions with Methylated Histone Tails; Chromobox protein homolog 1 (Homo sapiens), P83916; AlphaScreen HP1-beta / biotin-H3K9me3 peptide binding; Potency, µM (top dose mostly 114 µM), for inactives: top-dose activity change, negative = inhibition, actives largely listed as inhibitors; actives 0.56% (n = 390,000); AID 540317, 2011; note: nearly all actives have a fitted effect of over 70% in size
Target sequence (P83916 whole entry, looked up): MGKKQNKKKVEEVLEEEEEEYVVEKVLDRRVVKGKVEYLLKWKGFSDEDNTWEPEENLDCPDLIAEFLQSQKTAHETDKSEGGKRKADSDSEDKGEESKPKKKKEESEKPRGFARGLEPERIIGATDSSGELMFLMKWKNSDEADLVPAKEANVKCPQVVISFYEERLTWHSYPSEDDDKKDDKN
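HP1-beta protein (50 nM final) preincubated 30 min at room temperature with biotinylated H3(1-18)K9me3 peptide (50 nM) in PBS pH 7.4, 0.01% Tween-20, then compound added for 30 min. AlphaScreen streptavidin donor/nickel chelate acceptor beads (10 ug/mL final), 30 min dark, luminescence read.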
Sfp PPTase inh: qHTS Assay for Inhibitors of Bacillus subtilis Sfp phosphopantetheinyl transferase (PPTase); 4'-phosphopantetheinyl transferase ffp (Bacillus subtilis), Q9F4F7; Biochemical Sfp PPTase activity, qHTS; Potency, µM, inactives show largest response in the series, negative = inhibition, usual class: inhibitors; actives 3.5% (n = 310,000); AID 1490, 2009;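 note: the enzyme is Sfp with the accession as filed and its product quenches rhodamine fluorescence; 0% = enzyme reaction without inhibitor and -100% = no enzyme wells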
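Reaction rates are the 30-min fluorescence difference (ex 525, em 598 nm) in wells containing 15 nM Sfp, 5 uM rhodamine-CoA and 12.5 uM BHQ-2-YbbR at pH 7.6 with 10 mM MgCl2.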
G9a block: qHTS Assay for Inhibitors of Histone Lysine Methyltransferase G9a | G9a H3K9 monomethylation, AlphaScreen, 2 h | Potency, µM (top dose mostly 102 µM), for inactives: at the top dose activity, negative = inhibition, hits mostly inhibitors | actives 8.8% (n = 350,000) | AID 504332, 2011; note: % is set by controls: 0 for no effect and ±100 for the full control effect; nearly all actives have a fitted effect of over 75% in size
Target sequence (Q96KQ7 913-1193 limits assumed): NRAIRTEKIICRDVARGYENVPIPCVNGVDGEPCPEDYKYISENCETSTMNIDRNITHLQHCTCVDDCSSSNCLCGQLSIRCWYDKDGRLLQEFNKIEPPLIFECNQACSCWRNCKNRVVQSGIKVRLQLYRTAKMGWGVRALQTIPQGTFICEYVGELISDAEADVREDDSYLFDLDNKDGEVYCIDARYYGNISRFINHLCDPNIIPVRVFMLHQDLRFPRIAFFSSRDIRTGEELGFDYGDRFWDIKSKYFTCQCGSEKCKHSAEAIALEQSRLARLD
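Using a bead-based AlphaScreen, monomethylated H3K9 product from 2 h room-temperature reactions (G9a 20 nM, peptide 500 nM, SAM 20 uM) was detected with 0.5 ug/mL rabbit anti-H3K9me1 antibody.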
JMJD2A Tudor: qHTS Assay for Inhibitors of JMJD2A-Tudor Domain. actives 4.4% (n = 390,000). AID 504339, 2011. AlphaScreen JMJD2A-Tudor / H3K4me3 peptide binding. Potency, µM (highest dose often 114 µM), for the others: at the top dose activity change, negative = inhibition, actives largely listed as inhibitors. Lysine-specific demethylase 4A (Homo sapiens), O75164; note: % is set by controls: 0 for no effect and ±100 for the full control effect; nearly all actives have a fitted effect of over 50% in size
BAZ2B inh: qHTS Assay for Inhibitors of BAZ2B; AlphaScreen BAZ2B-H3K14Ac peptide displacement; Potency, µM (titrated, usually from 114 µM), inactives show at the top dose activity change, negative = inhibition, actives largely listed as inhibitors; actives 4.4% (n = 360,000); AID 504333, 2011; note: % is set by controls: 0 for no effect and ±100 for the full control effect; nearly all actives have a fitted effect of over 60% in size
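BAZ2B 50 nM plus b-H3(5-23)K14Ac 50 nM, PBS pH 7.4/0.01% Tween-20, 30 min RT; compound added (max 110 uM), 30 min RT; streptavidin donor/Ni-chelate acceptor beads 10 ug/mL final, 20 min dark; AlphaScreen read.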
L3MBTL1 inh: qHTS Assay for the Inhibitors of L3MBTL1; Lethal(3)malignant brain tumor-like protein 1 (Homo sapiens), Q9Y468; actives 0.66% (n = 230,000); AlphaScreen L3MBTL1–H3K9me1 peptide binding; Potency, µM (highest dose often 57.1 µM), inactives show top-dose activity, negative = inhibition, usual class: inhibitors; note: % is set by controls: 0 for no effect and ±100 for the full control effect; nearly all actives have a fitted effect of over 60% in size
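AlphaScreen proximity signal between nickel-chelate acceptor and streptavidin donor beads (final 10 ug/mL) reports binding of 50 nM L3MBTL1 to 75 nM biotin-H3 K9me1 peptide; complex incubated with compounds 30 min at room temperature; cefsulodin titration as control.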
* = called active by the depositor; u = inconclusive; x = not tested or not shown; [ ] = another dose, or the depositor's remark. This is a sample that favours compounds with a hit; in the whole collection about 12% have one here. Calls come from the whole dose curve; as a rule, active = well fitted curve in the direction sought with a large enough effect; inconclusive = small, poorly fitted or top-dose-only effect, or another doubt; inactive = no such curve, though single readings can be large; an effect the other way counts as inactive or inconclusive. Potency is the fitted concentration of half-maximal effect.

SMILES | HP1b chromo inh | Sfp PPTase inh | G9a block | JMJD2A Tudor | BAZ2B inh | L3MBTL1 inh
Cc1c(NC(=O)CSc2ccc3ccccc3n2)c(=O)n(-c2ccccc2)n1C | 26.4% | x | 19.0%[12.7 µM] | -5.7% | 5.9% | -2.1%
CC1CCCN(S(=O)(=O)c2ccc3[nH]c4c(c3c2)CCCC4)C1 (stereo unspecified) | u | 0.9% | x | u | 25.1µM* | x
COc1ccccc1CNc1cc(-c2ccccc2Cl)ncn1 | x | -2.4% | 1.2%[0.501 µM] | x | x | x
Cc1ccc(NS(=O)(=O)c2cc3c(cc2-c2cn[nH]c2)NC(=O)CO3)cc1C | x | x | x | -25.9% | x | x
O=c1[nH]c(CN2CCN(c3ccc(O)cc3)CC2)nc2scc(-c3ccc(Cl)cc3)c12 | u | 7.2% | 3.16µM* | 44.7µM* | u | u
Cc1ccc(-n2c(SCC(N)=O)nnc2-c2ccc(S(=O)(=O)N3CCCCC3)cc2)c(C)c1 | 6.8% | 3.6% | 39.8µM* | u | -0.7% | x
Cc1ccc2cc(CN(CCCN3CCOCC3)C(=O)NC3CCCCC3)c(=O)[nH]c2c1C | 13.7% | 20.1% | 0.8%[59 µM] | -14.9% | 7.9% | 2.0%
COc1ccc(-c2cc(C(=O)Nc3cccnc3)no2)cc1OC | 21.6% | 16.0% | -7.3% | -12.0% | 3.4% | x
COC(=O)c1c(NC(=S)Nc2ccc(F)cc2[N+](=O)[O-])sc2c1CCCCC2 | -31.3% | 14.1µM* | 35.5µM* | u | u | -0.6%
COc1ccc(CNc2ccccc2C(=O)NCc2ccccc2)cc1COc1ccc(NC(C)=O)cc1 | 9.9% | x | x | u | x | x
Cc1cccc2sc(NNC(=O)c3cc(-c4cccs4)nc4ccccc34)nc12 | 41.2% | u | 31.6µM* | u | 3.55µM* | u
Cc1noc(C(=O)Nc2c(C)n(C)n(-c3ccccc3)c2=O)c1Cl | 19.0% | 22.7% | 20.7%[59 µM] | -9.9% | 0.5% | 14.4%
COCCCN(C(=S)NC(=O)C(C)(C)C)c1c(N)n(Cc2ccccc2)c(=O)[nH]c1=O | 80.4% | -29.3% | -5.7% | -6.8% | -14.3% | -1.9%
COc1ccc(CSc2nnc(-c3ccncc3)n2C)cc1F | 12.3% | 5.2% | u | -13.6% | -2.0% | x
Nc1nc(=O)n(C2OC(CO)C(O)C2O)cc1Cl (stereo unspecified) | x | -29.2% | x | x | x | x
CC(=O)c1cc(-c2ccccc2)n(CC(=O)Nc2ccc(C)cc2C)c1C | 6.9% | x | 2.3%[59 µM] | -16.0% | 4.6% | x
COc1ccc(/C=C/C(=O)N2CCCc3ccccc32)cc1 | 16.9% | 79.4µM* | u | -9.2% | -27.3% | -10.4%
NC(=O)CC[C@@H](N)C(=O)O | x | -7.6% | 35.5%[59 µM] | x | x | x
O=C(O)C1C2C=CC(C2)C1C(=O)Nc1ccc2c(c1)OCCO2 (stereo unspecified) | 56.2% | 0.5% | -2.4% | -10.7%[57.1 µM] | 8.2% | -6.2%
CN(C)S(=O)(=O)c1cccc(NC(=O)COC(=O)c2cc3ccccc3oc2=O)c1 | 25.0% | 16.0% | 79.4µM* | -11.3% | 18.2% | 0.9%
COc1ccc2oc(=O)cc(CN3CCN(c4ccccc4OC)CC3)c2c1 | -1.0% | x | -25.9%[59 µM] | -30.5% | -2.4% | x
Cc1ccc(/C=C/C(=O)c2cc(Br)ccc2OC(=O)c2ccco2)cc1 | -26.4% | 5.5% | -49.1%[59 µM] | -10.7%[11.4 µM] | -21.9% | -9.0%
CCC(=O)Nc1ccc(Nc2ccccc2)cc1 | 14.5% | 17.8% | 50.1µM* | -24.5% | -33.6% | -1.5%

Screening results from PubChem.
